Bioassay records: PubChem BioAssay, National Center for Advancing Translational Sciences (NCATS)
NS1 inh – qHTS Assay for Inhibitors of Influenza NS1 Protein Function. Potency, µM (top dose mostly 46.1 µM), without a hit: top-dose activity, positive = more growth. hit rate 0.4% among 270,000. AID 2326, 2010; calls by dose curve; further: potency means the concentration at half of the fitted maximal effect; actives are rising curves; nearly all actives have a fitted effect of over 50% in size
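A cell-based growth assay was used: compounds that relieve NS1-induced slow growth of budding yeast raise OD600. Assay medium was yeast nitrogen base with ammonium sulphate and -URA supplement, pH 6.0, with 2% galactose.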
AMA1-RON2 inh – qHTS for Inhibitors of AMA1-RON; Towards Development of Antimalarial Drug Lead: Primary Screen. AlphaScreen AMA1-biotinylated RON2 peptide binding. Plasmodium falciparum AMA1 (3D7) - RON2 peptide interaction. AID 720542, 2013. hit rate 0.2% among 360,000. Potency, µM (series often up to 58.2 µM), inactives show at the highest dose activity change, negative = inhibition, usual class: inhibitors;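 further: potency means the concentration at half of the fitted maximal effect; 0% = vehicle wells and -100% = peptide control; nearly all actives have a fitted effect of over 45% in size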
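AMA1 (3D7) with his tag at 25 nM final met compounds first, then biotinylated RON2 peptide at 25 nM; detection used donor plus acceptor beads, 10 µg/mL apiece, read by AlphaScreen after 30 min at room temperature.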
TbPYK inhibitor – qHTS of Trypanosoma Brucei Inhibitors. hit rate 0.12% among 410,000. AID 624173, 2012. TbPYK enzyme, Kinase-Glo Plus ATP luminescence, 45 min. pyruvate kinase (Trypanosoma brucei), Q57TT1. Potency, µM (doses to about 76.8 µM), inactives show top-dose activity, negative = inhibition, hits mostly inhibitors; further: potency means the concentration at half of the fitted maximal effect; on the % scale 0 is the no-effect control and ±100 the full control effect; nearly all actives have a fitted effect of over 50% in size
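TbPYK + substrate in 50 mM TEA pH 7.2, 100 mM KCl, 10 mM MgCl2, 0.05% BSA, 0.01% Tween-20; cpd pinned; ADP 130 uM final; 45 min RT; Kinase-Glo Plus 10 min; luminescence endpoint.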
LmPK inhibitor – qHTS Assay for Inhibitors of Leishmania Mexicana Pyruvate Kinase (LmPK); hit rate 0.37% among 290,000; AID 1721, 2009; purified LmPK, Kinase-Glo ATP luminescence, 1 h; Potency, µM (top dose mostly 57.5 µM), inactives show top-dose activity change, negative = inhibition, usual class: inhibitors; Q27686; further: potency means the concentration at half of the fitted maximal effect; on the % scale 0 is the no-effect control and ±100 the full control effect
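0.1 nM LmPK, 0.5 mM PEP, 0.1 mM ADP; 50 mM imidazole pH 7.2, 7 mM MgCl2, 50 mM KCl; 1 h RT. Kinase-Glo luminescence readout, normalized to no-enzyme (full inhibition) and uninhibited wells.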
FBPA Giardia inh – qHTS Assay for Inhibitors of Fructose-1,6-bisphosphate Aldolase from Giardia Lamblia; hit rate 0.71% among 290,000; AID 2451, 2010; Potency, µM (top dose mostly 59.6 µM), for inactives: top-dose activity, negative = inhibition, usual class: inhibitors; purified Giardia FBPA; A8B2U2; further: potency means the concentration at half of the fitted maximal effect; on the % scale 0 is the no-effect control and ±100 the full control effect; nearly all actives have a fitted effect of over 55% in size
Target sequence (A8B2U2 whole entry, looked up): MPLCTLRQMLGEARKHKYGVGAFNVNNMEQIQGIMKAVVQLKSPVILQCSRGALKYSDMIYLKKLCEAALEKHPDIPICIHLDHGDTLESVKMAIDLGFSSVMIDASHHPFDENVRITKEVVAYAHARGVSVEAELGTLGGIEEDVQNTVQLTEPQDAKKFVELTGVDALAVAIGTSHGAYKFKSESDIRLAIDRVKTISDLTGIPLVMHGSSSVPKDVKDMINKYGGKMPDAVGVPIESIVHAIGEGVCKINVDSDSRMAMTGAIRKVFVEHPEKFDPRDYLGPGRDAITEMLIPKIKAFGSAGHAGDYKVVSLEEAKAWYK
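Giardia FBPA (40 nM reagent) was preincubated 10 min at RT with compound (up to 57.5 uM final), then substrate plus GAPDH/TPI/NAD/arsenate coupling system with diaphorase/resazurin was added; resorufin fluorescence (525/598 nm) was read after 20 min.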
Flu NS1 inh – Assay for Inhibitors of Influenza NS1 Protein Function: Hit Validation | shares compounds with NS1 inh | influenza NS1 function cell assay, 15-point titration | activity change, negative = inhibition, % at 32.9 µM | 1,400 tested, under 10 active; calls by dose curve; further: 0% is about no effect
PR8 titer – Assay for Inhibitors of Influenza NS1 Protein Function: Influenza virus replication assay in MDCK cells infected with virus A/PR/8/34; shares compounds with NS1 inh; virus titer (log TCID50), log10 TCID50 at 5 µM; MDCK infected influenza A/PR/8/34, virus titer TCID50; active compounds read low; hit rate 30% among 95; call rule not given here
Numbers without * were called inactive; ? = inconclusive; / = no result given; [ ] = dose if it differs, or a comment. Most compounds without a hit are left out; they make up all but 1.2% or so of the library. Unless noted, the call rests on the fitted dose curve; in most records, active means well fitted curve in the direction sought with a large enough effect; inconclusive means small, poorly fitted or top-dose-only effect, or another doubt; inactive means no such curve, though single readings can be large; an effect the other way counts as inactive or inconclusive.

SMILES	NS1 inh	AMA1-RON2 inh	TbPYK inhibitor	LmPK inhibitor	FBPA Giardia inh	Flu NS1 inh	others
COc1ccccc1-n1c(SCC(=O)NC(C)(C)C)nc(O)cc1=O	8.9µM*	1%	-1%	1%	11%	36	PR8 titer=7.7
CCCn1c(C)cc(C(=O)CSc2nc3ccccc3c(=O)n2Cc2ccco2)c1C	8.9µM*	?	3%	1%	-3%	-15
COc1ccccc1N1CCN(CCCNC(=O)c2cnn(-c3ccccc3)c2C2CCN(C(=O)OC(C)(C)C)CC2)CC1	/	/	-8%[15.4 µM]	/	/	/
Cc1ccc(NC(=O)C(Nc2cccc(C)c2)c2ccccc2)cc1 (stereo unspecified)	?	-13%	2%	-3%	-15%	?
S=c1[nH]c(-c2ccccc2)cn1-c1ccccc1	-8%	46%	?	?	18%	/
CC1(C)C(=O)C2(C(=O)NCc3ccccc3)CCC1C2 (stereo unspecified)	20µM*	-8%	-1%	1%	4%	1
COc1ccc(CNC(=O)CCc2c(C)nc3ncnn3c2C)cc1	5µM*	1%	3%	-5%	-14%	0
Cc1cc(Nc2cc(Cl)ccc2C)n2nc(-c3ccccc3)nc2n1	/	/	7%	/	/	/
CCOC(=O)CNC(=O)O[C@@H]1C(=O)c2ccc(OC)cc2O[C@H]1c1ccc2c(c1)OCO2	/	/	/	/	-1%	/
O=C1NC(=O)C(=Cc2ccccc2[N+](=O)[O-])C(=O)N1	/	-5%	?	/	/	/
Clc1cccc(OCCCn2ccnc2)c1	-5%	2%	-2%	-1%	-4%	/
COc1cccc(/C=N/n2c(-c3n[nH]c4c3CCC4)n[nH]c2=S)c1O	5%	15%[2.32 µM]	?	-3%	-14%	/
Nn1c(-c2cccc(Br)c2)n[nH]c1=S	-6%	95%	?	4%	-6%	/
Cc1c(NC(=O)c2ccc(N3CCCC3)c([N+](=O)[O-])c2)cccc1-c1nc2ccccc2s1	2µM*	-15%	2%	5%	0%	11
CCCOc1ccc(-c2cnc(SCC(N)=O)nc2N)cc1	8.9µM*	21%	0%	-2%	2%	11
Cc1cc(C)cc(NC(=S)NCc2cccn2C)c1	10µM*	0%	-3%	2%	0%	-6
CCN1/C(=C2/SC(=S)N(C)C2=O)C=Cc2cc(C)ccc21	/	-2%	-4%	/	/	/
OCCN(CCO)c1ccc(C(c2ccc(Cl)cc2)c2ccc(N(CCO)CCO)cc2Cl)c(Cl)c1	14µM*	0%	-2%	6%	-24%	8
COC(=O)[C@H](COC(C)(C)C)NC(=O)O[C@@H]1C(=O)c2cc(OC)ccc2O[C@H]1c1cccc(OC)c1	/	/	/	/	-2%	/
C=C1C(=O)OC2C[C@@]3(C)CCCC(=C)[C@@H]3CC12 (stereo partly specified)	/	/	/	/	11%	/
COc1ccc(OC)c(C2=Nn3c(nnc3-c3ccccc3O)SC2)c1	/	/	/	/	-11%	/
CO[C@H]1COC(=O)C/C=C\[C@H](C)COC(=O)[C@@H](C)NC(=O)C/C=C\[C@@H]1C	/	/	/	/	-1%[12.9 µM]	/
O=C(O)c1ccncc1.O=C(O)c1ccncc1.[Cl][Pt]([Cl])([Cl])[Cl]	-13%	/	/	/	/	/
Cc1cc(C)c2cc3c(N)c(C(=O)N4CCOCC4)sc3nc2c1	4%	13%	-15%	3%	-6%	/
O=c1cc(O)nc2n1CCCS2	7.9µM*	-13%	-3%	-4%	2%	1
SMILES	NS1 inh	AMA1-RON2 inh	TbPYK inhibitor	LmPK inhibitor	FBPA Giardia inh	Flu NS1 inh	others
Cc1ccc2c(c1)nc(NCCCO)n2C	1%	4%	-5%	3%	0%	/
COc1cccc(CN(C(=O)CN2C(=O)c3ccccc3S2(=O)=O)C(C(=O)NCC2CCCO2)c2ccco2)c1 (stereo unspecified)	?	-2%	-5%	-1%	-4%	-27
O=C(NNC(=O)c1cnccn1)c1cccc([N+](=O)[O-])c1	5%	109%	-5%	1%	7%	/
O=C(Nc1nc(-c2ccccc2)cs1)C1CCCN(S(=O)(=O)c2ccccc2)C1 (stereo unspecified)	11µM*	-16%	-1%	5%	-3%	8
Cc1nc(SC(C)C(=O)Nc2ccccc2Cl)cc(-c2ccccc2)n1 (stereo unspecified)	/	/	0%	/	/	/
CO[C@@H]1[C@H](N(C)C(=O)c2ccccc2)C[C@H]2O[C@]1(C)n1c3ccccc3c3c4c(c5c6ccccc6n2c5c31)C(=O)NC4	/	/	0%	/	/	/
COc1ccc(-n2c(Cc3cccn3C)nnc2SCC(=O)Nc2ccc(F)cc2)cc1	?	-8%	-14%	10%	-5%	8
C=C/C=C/CC1=C(C)[C@@H](OC(=O)[C@@H]2[C@@H](/C=C(\C)C(=O)OC)C2(C)C)CC1=O (tested in a mixture with another compound)	/	/	-4%	/	/	/
COc1ccc(OC)c(-n2c(C)nc3cc(C(=O)O)ccc32)c1	14µM*	0%	-25%	-1%	-18%	19
CCOC(=O)C1=C(C)Nc2sc(C(=O)c3ccc(C)cc3)c(N)c2C1c1ccc(C(=O)OC)cc1 (stereo unspecified)	10µM*	-22%	-4%	-2%	-7%	27
COC(=O)CC1c2ccccc2C(Cc2ccc(OC)cc2)C(C)N1C(=O)OC (stereo unspecified)	/	/	/	-1%[11.5 µM]	4%[12.9 µM]	/
Oc1cccc(/C=N/Nc2ccc(Cl)nn2)c1	-38%	10%	0%	-5%	-10%	/
CCS(=O)(=O)c1ccc(OC)c(N=Nc2ccc(O)c3ncccc23)c1	/	-6%	-12%	-6%	15%	/
CCCCCCn1c(-c2ccco2)nc2oc3cc(OC)ccc3c(=O)c2c1=O	13µM*	-2%	-29%	-5%	-6%	-37
COc1ccc(C(=O)Cn2nnc(-c3ccccc3NC(=O)c3ccco3)n2)cc1	10µM*	4%	-16%	4%	15%	9
Cc1[nH]c2ccccc2c1C(O)CN1CCN(c2cccc(C(F)(F)F)c2)CC1 (stereo unspecified)	?	-28%	-7%	2%	-19%	?
